Screening results: PubChem, National Center for Advancing Translational Sciences (NCATS)
In the library only some 12% were active in any assay of this set; here they are far more common.
Lassa entry inh = qHTS for Inhibitors of binding or entry into cells for Lassa Virus; Lassa virus pseudotype entry inhibition, cell reporter; Potency, µM (top dose mostly 37.9 µM), for inactives: at the highest dose activity change, negative = inhibition, most hits filed as inhibitors; hit rate 1.2% among 300,000; AID 540256, 2011; calls by dose curve; tested in HEK293 cells; also: potency is read from the fitted curve at half-maximal effect; % is scaled to controls: 0 for no effect and ±100 for the full control effect; nearly all actives have a fitted effect of over 50% in size
CHX counter = Cycloheximide Counterscreen for Small Molecule Inhibitors of Shiga Toxin. cell reporter, cycloheximide protein synthesis inhibition counterscreen. max response, %. hit rate 12% among 300,000; in the data active = max response mostly above about 13%, no sharp cut-off; inactive = mostly below about 14%; also: read at 38.3 µM for the half of the compounds with a filed dose; 0% is about no effect
Shiga toxin inh = A qHTS for Small Molecule Inhibitors of Shiga Toxin | AID 2315, 2010 | Vero cells, Shiga toxin protein synthesis inhibition reporter | inhibition, % at 38.7 µM | hit rate 9.2% among 290,000; in the data active = inhibition mostly above about 28%, no sharp cut-off; inactive = mostly below about 43%; also: 0% is about no effect
Marburg entry inh = qHTS for inhibitors of binding or entry into cells for Marburg Virus; Marburg virus pseudotyped entry inhibition, cell reporter; Potency, µM (highest dose often 37.8 µM), for the others: at the highest dose activity change, negative = inhibition, actives largely listed as inhibitors; hit rate 1.8% among 300,000; calls by dose curve; tested in HEK293 cells; also: potency is read from the fitted curve at half-maximal effect; % is scaled to controls: 0 for no effect and ±100 for the full control effect
Starred values were filed as active, the others as inactive; u = inconclusive; x = not tested or not shown; ! = not active in a repeat; [ ] = another dose, or the depositor's remark.

SMILES	Lassa entry inh	CHX counter	Shiga toxin inh	Marburg entry inh
O=C(O)c1ccc(NC(=O)c2cn(-c3ccccc3)nc2-c2ccc(F)cc2)cc1	18%[46.1 µM]	39*	94*	17%[46.1 µM]
O=C(Nc1cccc(S(=O)(=O)N2CCCCC2)c1)c1cc(=O)[nH]c2ccccc12	19%	x	x	-10%
CCCCOc1ccccc1C1CC(=O)Nc2cc(C)c(C)cc21 (centres undefined)	-17%[46.1 µM]	x	x	x
Brc1ccccc1OCCCn1cnc2ccccc21	u	35*	52	u
CCC(=O)Nc1nc2ccc(S(C)(=O)=O)cc2s1	6%	14	25	-40%[46.1 µM]
CCN(CC)C(=O)CSc1nc(-c2ccc(C)cc2)nc2c1COC(C)(C)C2	3%	20*	15	-2%
COC(=O)CC=C1c2ccc(OC)cc2[C@@H](OC)[C@@H]1C	u	x	x	4%[14.2 µM]
Cc1cc(C)c(S(=O)(=O)N(C)CC(=O)NC2CCCC2)c(C)c1	1%	-2	-13	-4%
COc1cc(O)cc(O)c1C(=O)/C=C/c1ccccc1	x	8.9*	8	x
COCCN(Cc1ccco1)C(=O)C1CCCN(c2ncnc3c2nc2n3CCCCC2)C1 (centres undefined)	11µM*	-1	11	u
Cc1noc(C)c1S(=O)(=O)Nc1ccc(C(=O)Nc2ccc(C(C)C)cc2)cc1	u	x	x	2%[46.1 µM]
Cc1nn(C)c2c1c(C(F)(F)F)cc(=O)n2CC(=O)NC(C)(C)C	-8%[46.1 µM]	x	x	x
O/N=C/c1ccc2cccc(O)c2n1	x	7.8*	44*	x
Cc1ccc(-c2[nH]ncc2CNCCc2cnn(-c3ccccc3)c2)cc1C	-4%	1	-8	8.9µM*
Cc1cc(C(=O)NCc2cccs2)no1	12%	-3	-11	6%
Cc1cccc(N2CCN(C(c3cccs3)c3nnnn3C(C)(C)C)CC2)c1C (centres undefined)	u	-1	6	12µM*!
c1ccc(-c2nn[nH]n2)c(Nc2cccc3c2CCCC3)c1	x	-4	-5	x
Fc1ccc(-c2noc(C3CCN(Cc4cccnc4)CC3)n2)cc1	0%	19*	28*	u
O=C(O)CNC(=O)c1ccccc1I	x	-5	-10	x
CCN1C(=O)[C@@H]2[C@H]3[C@H](O)[C@H](O)CC(=NO[C@@H]4O[C@H](COC(C)=O)[C@@H](OC(C)=O)[C@H](OC(C)=O)[C@@H]4OC(C)=O)[C@@H]3CC[C@H]2C1=O	x	x	x	12%[14.2 µM]
O=C(NCc1ccccn1)C1CCCCC1	3%	-2	-5	5%[46.1 µM]
Cc1cccc(NCc2ccc(O)c3ncccc23)c1C	u	1	1	u
CCc1sc(C(=O)Nc2ccsc2C(=O)OC)cc1Br	8%	-7	53	3%
Cc1cccc(/C(N)=N/OC(=O)c2ccc(F)cc2)c1	u	73*	86*	-6%
Cc1cccc(-c2nc(C#N)c(NCC3CCCO3)o2)c1 (centres undefined)	u	44*	89*	-10%[46.1 µM]
SMILES	Lassa entry inh	CHX counter	Shiga toxin inh	Marburg entry inh
COC(=O)c1cn[nH]c1NC(=S)Nc1ccccc1C	u	45*	92*	18%
CCN(CC)C(=O)C1CCCN(c2ncnc3c2cnn3-c2cccc(C)c2)C1 (centres undefined)	-9%	34*	63*	u
N#Cc1ccc(NC(=O)Nc2ccc(Cl)cc2)cc1	u	38*	61*	u
COc1ccc(CC(=O)NCC(=O)N=Nc2c(O)[nH]c3ccccc23)cc1	x	10	-9	x
C=C(C)C(=O)Nc1nnc(-c2cccs2)s1	16%	21*	81*	2%
CN1CCN(/N=C/c2nc(-c3ccc(Cl)cc3)n3ccccc23)CC1	26%	32*	39*	u
CN(C)S(=O)(=O)c1cccc(COC(=O)Cc2c(F)cccc2Cl)c1	u	14*	27	-26%[46.1 µM]
COc1ccc(C(=O)O/N=C(\C)c2nccs2)cc1	4%	26*	30	-3%[46.1 µM]
CSc1nnc(N2C(=O)C(O)=C(C(=O)c3ccco3)C2c2cccc(Cl)c2)s1 (centres undefined)	x	34*	22	x
O=C(NCc1cccc(C(F)(F)F)c1)C1CCC(=O)N(C2CCCCCC2)C1 (centres undefined)	0%[46.1 µM]	-3	2	-2%[46.1 µM]
CNc1nc(-c2ccccn2)nnc1-c1ccccc1	u	4	22	u
COc1cc(/C=N/NC(=O)c2ccncc2)ccc1OC(=O)c1ccco1	10%[46.1 µM]	12	-12	-1%[46.1 µM]
COc1ccc(C(=O)c2coc3c2C(=O)C(=O)c2ccccc2-3)cc1	11µM*	33*	76*	u
O=C(N/C(=C\c1ccccc1)C(=O)N1CCOCC1)c1cccc(Br)c1	8%	7	-10	-30%
CC(=O)c1ccc(N(C(=O)c2ccco2)C(C(=O)NC2CCCC2)c2cccs2)cc1 (centres undefined)	x	29*	26	-6%[46.1 µM]
O=C(NC(=S)N(CCCCO)C1CCCCC1)c1sc2ccccc2c1Cl	u	1	-8	13µM*
